# Measured values as given in PubChem BioAssay (EPA / NIEHS).
# Records with an inconclusive call do not appear. The source holds several records for some structures; these can differ, active in one and inactive in another. The source made the active and inactive calls. The calls were made as follows, unless noted: active = hit-call score of the fitted dose curve at least 0.9, where 1 is the maximum; inactive = score below 0.9.
# Columns and labels:
# [1] = molecular target: Hepatocyte nuclear factor 4-alpha (Homo sapiens) (UniProt P41235); experiment: ATG_HNF4a_TRANS: Attagene TRANS-FACTORIAL HepG2 Assay for human Hepatocyte Nuclear Factor 4 alpha (HNF4a) (AID 2282982; active = hit-call score of the fitted dose curve at least 0.9, where 1 is the maximum); details: HepG2 HNF4a transactivation reporter, mRNA readout
# Chain of Hepatocyte nuclear factor 4-alpha (Homo sapiens) (P41235 whole entry, looked up, the tested form may be a part): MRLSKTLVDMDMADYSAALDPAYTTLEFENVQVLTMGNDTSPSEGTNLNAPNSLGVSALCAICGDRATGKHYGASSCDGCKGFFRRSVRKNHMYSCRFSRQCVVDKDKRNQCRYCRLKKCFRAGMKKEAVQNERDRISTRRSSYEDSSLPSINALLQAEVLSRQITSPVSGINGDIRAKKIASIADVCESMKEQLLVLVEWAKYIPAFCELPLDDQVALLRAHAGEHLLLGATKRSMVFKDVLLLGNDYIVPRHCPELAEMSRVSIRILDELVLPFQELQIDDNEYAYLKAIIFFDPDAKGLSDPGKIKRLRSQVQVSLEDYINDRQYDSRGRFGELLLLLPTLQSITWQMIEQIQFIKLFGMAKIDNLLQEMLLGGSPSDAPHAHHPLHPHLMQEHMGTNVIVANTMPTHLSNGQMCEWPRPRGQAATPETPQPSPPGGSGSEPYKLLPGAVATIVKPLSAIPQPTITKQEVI
# Outline: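 Activity of an exogenous HNF4a–Gal4 fusion scored as induced GAL4-UAS reporter transcripts after 24 h chemical exposure of transfected human HepG2 cells. Read-out via RT-PCR with 6-FAM labelling and capillary electrophoresis; rise over DMSO baseline.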
# [2] = ATG_M_06_TRANS: Attagene TRANS-FACTORIAL HepG2 Assay for M06 Transcription Factor (Internal Marker) (AID 2282983; active = hit-call score of the fitted dose curve at least 0.9, where 1 is the maximum); details: HepG2 Attagene TRANS M06 internal marker reporter
# Outline: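 Human liver HepG2 cells bearing transiently transfected chimeric NR-GAL4 reporter units were treated with chemicals for 24 h. Total RNA was reverse-transcribed, reporter sequences amplified and labelled, then quantified by capillary electrophoresis. Activity was fitted upward relative to DMSO.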
# [3] = molecular target: Transcriptional activator Myb (Homo sapiens) (UniProt P10242); experiment: ATG_Myb_CIS: Attagene CIS-FACTORIAL HepG2 Assay for human Myeloblastosis (Myb) Proto-Oncogene Transcription Factor (AID 2282986); details: HepG2 Attagene CIS-FACTORIAL Myb reporter transcription; actives raise or lower the signal
# Chain of Transcriptional activator Myb (Homo sapiens) (P10242 whole entry, looked up): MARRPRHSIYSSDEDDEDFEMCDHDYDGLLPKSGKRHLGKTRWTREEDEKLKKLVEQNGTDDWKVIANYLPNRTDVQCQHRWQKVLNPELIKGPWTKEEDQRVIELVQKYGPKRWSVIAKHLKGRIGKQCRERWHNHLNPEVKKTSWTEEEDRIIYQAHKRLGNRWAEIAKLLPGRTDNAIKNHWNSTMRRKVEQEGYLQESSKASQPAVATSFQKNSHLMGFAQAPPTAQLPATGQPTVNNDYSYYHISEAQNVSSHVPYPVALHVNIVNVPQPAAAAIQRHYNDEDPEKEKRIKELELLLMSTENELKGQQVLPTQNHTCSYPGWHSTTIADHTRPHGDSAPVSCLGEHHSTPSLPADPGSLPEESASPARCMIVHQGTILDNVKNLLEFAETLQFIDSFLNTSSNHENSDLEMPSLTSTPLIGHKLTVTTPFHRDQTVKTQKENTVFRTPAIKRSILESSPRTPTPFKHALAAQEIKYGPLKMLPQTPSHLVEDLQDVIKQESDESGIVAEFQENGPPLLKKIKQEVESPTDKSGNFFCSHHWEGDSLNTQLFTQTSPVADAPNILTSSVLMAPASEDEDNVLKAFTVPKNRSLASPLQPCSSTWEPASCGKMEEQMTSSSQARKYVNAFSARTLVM
# Outline: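 After 24 h of compound dosing, total RNA from transfected HepG2 cells is reverse-transcribed and the reporter sequences amplified, labeled and separated by capillary electrophoresis. Values come from bidirectional fitting against DMSO.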
# [4] = ATG_NFI_CIS: Attagene CIS-FACTORIAL HepG2 Assay for human Nuclear Factor I (NFI) (AID 2282989); details: HepG2 cis-regulatory reporter, NFI response element transcription; actives raise or lower the signal
# Outline: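 HepG2, transient MRTU, 24 h exposure; RNA→cDNA→PCR→FAM label→HpaI→CE fluorescence. Bidirectional fit, DMSO = baseline.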
# [5] = molecular target: Myc proto-oncogene protein (Homo sapiens) (UniProt P01106); experiment: ATG_Myc_CIS: Attagene CIS-FACTORIAL HepG2 Assay for human Myelocytomatosis (Myc) Proto-Oncogene Transcription Factor (AID 2282990); details: HepG2, Attagene cis-reporter transcription factor activity; actives raise or lower the signal
# Chain of Myc proto-oncogene protein (Homo sapiens) (P01106 whole entry, looked up, the tested form may be a part): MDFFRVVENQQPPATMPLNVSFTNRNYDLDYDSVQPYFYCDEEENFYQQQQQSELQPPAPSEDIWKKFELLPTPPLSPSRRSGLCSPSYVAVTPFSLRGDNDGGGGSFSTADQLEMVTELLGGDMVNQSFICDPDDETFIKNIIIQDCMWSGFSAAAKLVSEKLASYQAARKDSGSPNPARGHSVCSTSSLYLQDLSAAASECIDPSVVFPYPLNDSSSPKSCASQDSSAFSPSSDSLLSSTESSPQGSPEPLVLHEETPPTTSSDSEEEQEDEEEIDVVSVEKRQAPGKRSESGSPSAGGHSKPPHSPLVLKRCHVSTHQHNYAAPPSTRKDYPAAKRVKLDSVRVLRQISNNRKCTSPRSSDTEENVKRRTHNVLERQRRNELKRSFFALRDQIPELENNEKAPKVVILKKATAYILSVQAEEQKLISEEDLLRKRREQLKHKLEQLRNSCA
# Outline: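 After 24 h chemical treatment of HepG2 cells carrying multiplexed cis-regulated reporter constructs, reporter transcripts quantified by RT-PCR and capillary electrophoresis of fluorescent fragments. Gain or loss fitted against DMSO baseline.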
# [6] = ATG_NF_kB_CIS: Attagene CIS-FACTORIAL HepG2 Assay for human Nuclear Factor Kappa B (NF-kB) (AID 2282991); details: HepG2 Attagene cis-factorial NF-kB reporter mRNA; actives raise or lower the signal
# Outline: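 Fluorescence of labelled RT-PCR products separated by capillary electrophoresis gives reporter mRNA levels from transfected HepG2 cells exposed 24 h; values are fitted in both directions relative to DMSO.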
# [7] = ATG_NRF2_ARE_CIS: Attagene CIS-FACTORIAL HepG2 Assay for human Nuclear Factor Erythroid 2 Related Factor 2 (NFR2) response to Antioxidant Response Elements (ARE) (AID 2282992); details: HepG2 Attagene ARE/NRF2 reporter, transcription factor activity; actives raise or lower the signal
# Outline: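 Endogenous transcription factor activity read out as reporter transcript levels (RT-PCR plus capillary electrophoresis, fluorescence) in transiently transfected HepG2 cells. Measured at 24 h after dosing; gain or loss of signal fitted versus DMSO.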
# [8] = ATG_Oct_MLP_CIS: Attagene CIS-FACTORIAL HepG2 Assay for human Octamer-Binding Transcription Factor (Oct) (AID 2282993); details: HepG2 Attagene cis-factorial Oct reporter, mRNA; actives raise or lower the signal
# Outline: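 Multiplexed cis-reporter assay in human liver HepG2 cells, 24 h incubation. Reporter RNA amplified and labelled, then resolved by capillary electrophoresis; DMSO serves as negative control and baseline.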
# [9] = molecular target: Cellular tumor antigen p53 (Homo sapiens) (UniProt P04637); experiment: ATG_p53_CIS: Attagene CIS-FACTORIAL HepG2 Assay for human p53 Transcription Factor (AID 2282994); details: HepG2 p53 cis-element reporter, Attagene mRNA; actives raise or lower the signal
# Chain of Cellular tumor antigen p53 (Homo sapiens) (P04637 whole entry, looked up): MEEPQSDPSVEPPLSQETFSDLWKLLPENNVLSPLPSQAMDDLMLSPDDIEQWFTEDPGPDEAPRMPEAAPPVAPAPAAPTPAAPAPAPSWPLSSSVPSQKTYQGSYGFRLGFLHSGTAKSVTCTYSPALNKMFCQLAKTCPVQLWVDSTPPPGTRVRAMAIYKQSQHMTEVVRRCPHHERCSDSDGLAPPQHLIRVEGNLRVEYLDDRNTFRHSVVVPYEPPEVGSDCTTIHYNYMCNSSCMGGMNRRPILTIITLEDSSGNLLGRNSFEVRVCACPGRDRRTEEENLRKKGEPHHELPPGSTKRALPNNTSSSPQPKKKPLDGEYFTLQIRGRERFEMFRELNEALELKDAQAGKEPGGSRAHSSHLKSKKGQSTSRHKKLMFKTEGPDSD
# Outline: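 Endogenous p53 activity read in transiently transfected HepG2 from a cis-element-driven reporter transcript after 24 h exposure. RNA reverse-transcribed, PCR-amplified, fluorescently labelled and sized by capillary electrophoresis; gain or loss fitted against DMSO baseline.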
# [10] = molecular target: human Peroxisome Proliferator-activated Receptor alpha (PPARa), PPARA (gene 5465) (UniProt Q07869); experiment: ATG_PPARa_TRANS: Attagene TRANS-FACTORIAL HepG2 Assay for human Peroxisome Proliferator-activated Receptor alpha (PPARa) (AID 2283001; active = hit-call score of the fitted dose curve at least 0.9, where 1 is the maximum;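 as to AC50: potency for gain of reporter signal over DMSO so agonist or activator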)
# Chain of human Peroxisome Proliferator-activated Receptor alpha (PPARa), PPARA (gene 5465) (Q07869 whole entry, looked up, the tested form may be a part): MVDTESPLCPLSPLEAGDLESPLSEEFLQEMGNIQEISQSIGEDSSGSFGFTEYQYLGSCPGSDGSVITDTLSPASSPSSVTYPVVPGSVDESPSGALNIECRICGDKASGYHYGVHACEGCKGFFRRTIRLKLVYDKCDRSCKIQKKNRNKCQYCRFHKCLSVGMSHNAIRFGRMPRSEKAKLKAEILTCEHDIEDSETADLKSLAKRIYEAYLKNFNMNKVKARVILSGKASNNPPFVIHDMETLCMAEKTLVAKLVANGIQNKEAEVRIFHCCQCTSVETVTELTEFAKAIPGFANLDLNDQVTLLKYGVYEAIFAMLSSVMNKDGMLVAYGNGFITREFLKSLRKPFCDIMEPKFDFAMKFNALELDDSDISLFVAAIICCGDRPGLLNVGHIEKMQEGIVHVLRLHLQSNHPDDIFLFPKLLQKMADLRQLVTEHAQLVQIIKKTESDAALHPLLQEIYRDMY
# Outline: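 Reporter transcripts quantified by RT-PCR plus capillary electrophoresis after 24 h treatment, fitted upward relative to DMSO. Cells: human HepG2 transiently carrying multiple GAL4-UAS reporter units driven by NR-Gal4 chimeras.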
# [11] = molecular target: human Peroxisome Proliferator-activated Receptor delta (PPARd), PPARD (gene 5467) (UniProt Q03181); experiment: ATG_PPARd_TRANS: Attagene TRANS-FACTORIAL HepG2 Assay for human Peroxisome Proliferator-activated Receptor delta (PPARd) (AID 2283002; active = hit-call score of the fitted dose curve at least 0.9, where 1 is the maximum)
# Chain of human Peroxisome Proliferator-activated Receptor delta (PPARd), PPARD (gene 5467) (Q03181 whole entry, looked up, the tested form may be a part): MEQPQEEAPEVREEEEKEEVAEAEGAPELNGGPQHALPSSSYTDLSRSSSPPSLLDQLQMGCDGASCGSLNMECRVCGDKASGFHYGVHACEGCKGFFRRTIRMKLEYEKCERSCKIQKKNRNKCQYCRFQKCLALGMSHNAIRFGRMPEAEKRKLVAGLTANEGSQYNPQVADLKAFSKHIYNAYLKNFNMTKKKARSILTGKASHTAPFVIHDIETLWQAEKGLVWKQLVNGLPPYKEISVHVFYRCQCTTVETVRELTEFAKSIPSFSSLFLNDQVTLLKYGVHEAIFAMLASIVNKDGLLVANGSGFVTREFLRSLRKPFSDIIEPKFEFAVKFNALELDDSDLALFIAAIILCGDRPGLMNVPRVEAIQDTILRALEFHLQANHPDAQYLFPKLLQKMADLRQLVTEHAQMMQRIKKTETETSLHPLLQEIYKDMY
# Outline: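 Read-out is induced reporter mRNA, quantified by RT-PCR with fluorescent labelling and capillary electrophoresis after 24 h dosing. Cells are HepG2 transiently carrying multiple GAL4-UAS reporter units driven by exogenous NR-GAL4 chimeras; DMSO serves as baseline.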
# [12] = molecular target: Nuclear receptor subfamily 4 group A member 2 (Homo sapiens) (UniProt P43354); experiment: ATG_NURR1_TRANS: Attagene TRANS-FACTORIAL HepG2 Assay for human Nuclear Receptor Related Protein 1 (NURR1) (AID 2282985; active = hit-call score of the fitted dose curve at least 0.9, where 1 is the maximum); details: HepG2 Attagene TRANS reporter, mRNA readout
# Chain of Nuclear receptor subfamily 4 group A member 2 (Homo sapiens) (P43354 whole entry, looked up, the tested form may be a part): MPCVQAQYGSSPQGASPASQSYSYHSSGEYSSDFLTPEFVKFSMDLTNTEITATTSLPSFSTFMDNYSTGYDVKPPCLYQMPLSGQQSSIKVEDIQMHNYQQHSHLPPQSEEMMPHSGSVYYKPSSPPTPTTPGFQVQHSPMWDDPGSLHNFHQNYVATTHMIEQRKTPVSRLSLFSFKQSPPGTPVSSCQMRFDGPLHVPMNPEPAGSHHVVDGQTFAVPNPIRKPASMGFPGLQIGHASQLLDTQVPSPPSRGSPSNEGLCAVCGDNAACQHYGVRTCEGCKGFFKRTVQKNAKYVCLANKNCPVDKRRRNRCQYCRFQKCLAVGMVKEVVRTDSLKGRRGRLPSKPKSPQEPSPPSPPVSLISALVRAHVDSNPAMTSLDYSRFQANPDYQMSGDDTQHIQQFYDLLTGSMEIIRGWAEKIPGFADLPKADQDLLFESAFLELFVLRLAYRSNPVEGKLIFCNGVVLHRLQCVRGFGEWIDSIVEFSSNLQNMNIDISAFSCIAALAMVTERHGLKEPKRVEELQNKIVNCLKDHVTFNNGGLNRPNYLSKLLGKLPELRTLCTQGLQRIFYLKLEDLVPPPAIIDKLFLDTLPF
# Outline: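 Reporter transcript induction, measured by RT-PCR with fluorescent labelling, HpaI digestion and capillary electrophoresis, after 24 hr dosing of human HepG2 cells transiently expressing an exogenous NR-Gal4 fusion with GAL4-UAS-driven reporters; DMSO as baseline.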
# [13] = molecular target: Nuclear respiratory factor 1 (Homo sapiens) (UniProt Q16656); experiment: ATG_NRF1_CIS: Attagene CIS-FACTORIAL HepG2 Assay for human Nuclear Respiratory Factor 1 (NRF1) Orphan Gene (AID 2282987); details: HepG2 NRF1 cis-element reporter, Attagene multiplex; actives raise or lower the signal
# Chain of Nuclear respiratory factor 1 (Homo sapiens) (Q16656 whole entry, looked up): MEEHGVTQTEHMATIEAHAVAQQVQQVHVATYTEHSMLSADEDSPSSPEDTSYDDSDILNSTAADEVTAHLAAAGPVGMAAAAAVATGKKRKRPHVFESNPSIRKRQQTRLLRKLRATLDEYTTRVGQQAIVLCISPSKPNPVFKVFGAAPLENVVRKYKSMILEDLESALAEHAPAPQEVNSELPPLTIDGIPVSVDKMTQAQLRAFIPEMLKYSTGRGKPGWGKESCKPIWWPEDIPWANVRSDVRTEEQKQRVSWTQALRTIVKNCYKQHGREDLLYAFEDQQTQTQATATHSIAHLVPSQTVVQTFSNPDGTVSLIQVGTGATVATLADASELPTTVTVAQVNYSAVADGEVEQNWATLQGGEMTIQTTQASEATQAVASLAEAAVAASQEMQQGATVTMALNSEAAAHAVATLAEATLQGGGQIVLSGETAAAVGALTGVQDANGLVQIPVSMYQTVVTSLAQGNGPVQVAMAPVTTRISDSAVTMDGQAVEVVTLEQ
# Outline: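 Measured: fluorescent reporter-specific RT-PCR products from transfected HepG2 cells, separated by capillary electrophoresis. Exposure lasted 24 h. Analysis used bidirectional curve fitting with DMSO as negative control.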
# [14] = molecular target: human Retinoic Acid Receptor beta (RARb), RARB (gene 5915) (UniProt P10826); experiment: ATG_RARb_TRANS: Attagene TRANS-FACTORIAL HepG2 Assay for human Retinoic Acid Receptor beta (AID 2283004; active = hit-call score of the fitted dose curve at least 0.9, where 1 is the maximum)
# Chain of human Retinoic Acid Receptor beta (RARb), RARB (gene 5915) (P10826 whole entry, looked up, the tested form may be a part): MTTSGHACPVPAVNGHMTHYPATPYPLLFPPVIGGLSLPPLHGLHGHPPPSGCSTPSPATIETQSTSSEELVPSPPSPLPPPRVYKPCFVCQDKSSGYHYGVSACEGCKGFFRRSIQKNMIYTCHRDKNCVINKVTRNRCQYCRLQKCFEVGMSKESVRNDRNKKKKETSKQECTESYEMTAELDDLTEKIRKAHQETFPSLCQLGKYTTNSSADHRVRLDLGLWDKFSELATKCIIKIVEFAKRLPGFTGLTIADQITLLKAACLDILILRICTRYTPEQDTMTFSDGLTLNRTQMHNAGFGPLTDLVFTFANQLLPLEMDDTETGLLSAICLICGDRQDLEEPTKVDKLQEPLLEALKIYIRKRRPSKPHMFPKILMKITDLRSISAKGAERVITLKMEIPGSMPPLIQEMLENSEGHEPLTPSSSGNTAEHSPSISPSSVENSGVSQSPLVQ
# Outline: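 HepG2, transient MRTU transfection, NR–Gal4 chimera, 24 h treatment; RT-PCR plus CE fluorescence detection of reporter mRNA; gain of signal vs DMSO.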
# [15] = ATG_M_32_TRANS: Attagene TRANS-FACTORIAL HepG2 Assay for M32 Transcription Factor (Internal Marker) (AID 2282984; active = hit-call score of the fitted dose curve at least 0.9, where 1 is the maximum;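 also: transcript level of a background control reporter unit measured by RT-PCR and capillary electrophoresis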); details: HepG2 Attagene TRANS M32 internal marker reporter
# Outline: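 Internal background reporter in transfected HepG2: after 24 h chemical exposure, RNA reverse-transcribed, reporter cDNA amplified, fluorescently labelled and HpaI-cut, then sized by capillary electrophoresis. Gain of signal fitted against DMSO control.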
# [16] = BSK_3C_TissueFactor: BioMAP Diversity Plus: 3C Assay for Tissue Factor Biomarker Activity (AID 2282997); details: BioMAP 3C HUVEC, tissue factor biomarker readout; actives raise or lower the signal
# Outline: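 Cells used were primary human umbilical vein endothelial cells. They were dosed with chemical, and after 24 h Tissue Factor was quantified by ELISA. Curves were fitted bidirectionally with DMSO as baseline.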
# [17] = BSK_3C_uPAR: BioMAP Diversity Plus: 3C Assay for Urokinase-type plasminogen activator receptor (uPAR) Biomarker Activity (AID 2282998); details: BioMAP 3C HUVEC, uPAR biomarker ELISA; actives raise or lower the signal
# Outline: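 Dose primary human umbilical vein endothelial cells, incubate 24 h, measure cell-surface uPAR by ELISA, then fit the signal in both directions against the DMSO negative control.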
# [18] = BSK_3C_VCAM1: BioMAP Diversity Plus: 3C Assay for Vascular cell adhesion molecule 1 (VCAM1) Biomarker Activity (AID 2282999); details: BioMAP 3C HUVEC, VCAM1 ELISA, cytokine-stimulated; actives raise or lower the signal
# Outline: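 Activity fitted in both directions relative to DMSO, with ELISA measurement of the surface marker on primary HUVEC (3C) at 24 h post-treatment; parallel SRB staining (0.1% SRB, TCA-fixed, 560 nm) flagged overt cytotoxicity.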
# [19] = BSK_4H_Eotaxin3: BioMAP Diversity Plus: 4H Assay for Eotaxin 3 Biomarker Activity (AID 2283000); details: primary human endothelial cells (HUVEC); actives raise or lower the signal;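 as to outcome: CCL26 protein level quantified by ELISA in parallel with SRB cytotoxicity check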
# Outline: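 Endothelial primary cells (human umbilical vein) exposed to compound for 24 h. ELISA detection of Eotaxin-3.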
# [20] = read-out: Intercellular Adhesion Molecule 1 (ICAM1), ICAM1 (gene 3383); experiment: BSK_3C_ICAM1: BioMAP Diversity Plus: 3C Assay for Intercellular Adhesion Molecule 1 (ICAM1) Biomarker Activity (AID 2283003); details: primary human endothelial cells (HUVEC); actives raise or lower the signal
# Outline: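 ELISA readout of ICAM1 in human umbilical vein endothelial cells in the 3C system, taken 24 h post-dose. Gain or loss of signal versus DMSO was fitted in both directions, with SRB total-protein staining run in parallel.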
structure (smiles),measurement,setting,value
CCCCOC(C)=O,outcome,[1],inactive
same,outcome,[2],inactive
same,AC50,[3],100000 nM (active)
same,outcome,[3],inactive
same,outcome,[4],inactive
same,outcome,[5],inactive
same,outcome,[6],inactive
same,outcome,[7],inactive
same,outcome,[8],inactive
same,outcome,[9],inactive
same,outcome,[10],inactive
same,outcome,[11],inactive
C[C@@H]1O[C@@H](O[C@H]2C[C@@H](O)[C@]3(CO)[C@H]4[C@H](O)C[C@]5(C)[C@@H](C6=CC(=O)OC6)CC[C@]5(O)[C@@H]4CC[C@]3(O)C2)[C@H](O)[C@H](O)[C@H]1O,outcome,[1],inactive
same,outcome,[2],inactive
same,outcome,[12],inactive
same,AC50,[3],328 nM (active)
same,outcome,[13],inactive
same,AC50,[4],645 nM (active)
same,outcome,[5],inactive
same,AC50,[7],19500 nM (active)
same,AC50,[8],620 nM (active)
same,AC50,[10],71.4 nM (active)
same,outcome,[14],inactive
CC(=O)CN(CC(C)=O)N=O,outcome,[1],inactive
same,outcome,[2],inactive
same,outcome,[15],inactive
same,outcome,[3],inactive
same,outcome,[13],inactive
same,outcome,[4],inactive
same,outcome,[5],inactive
same,outcome,[6],inactive
same,outcome,[7],inactive
same,outcome,[8],inactive
same,outcome,[9],inactive
same,outcome,[10],inactive
same,outcome,[11],inactive
CC1CC(=O)O1 (stereo not drawn),outcome,[1],inactive
same,outcome,[2],inactive
same,outcome,[12],inactive
same,outcome,[3],inactive
same,outcome,[13],inactive
same,outcome,[4],inactive
same,outcome,[5],inactive
same,outcome,[7],inactive
same,outcome,[8],inactive
same,outcome,[11],inactive
CCCCN(CCCC)C(=S)[S-].CCCCN(CCCC)C(=S)[S-].[Ni+2],outcome,[1],inactive
same,outcome,[2],inactive
same,outcome,[15],inactive
same,outcome,[3],inactive
same,outcome,[13],inactive
same,outcome,[4],inactive
same,outcome,[5],inactive
same,outcome,[7],inactive
same,outcome,[8],inactive
same,outcome,[16],inactive
same,outcome,[17],inactive
same,outcome,[18],inactive
same,outcome,[19],inactive
same,outcome,[20],inactive
[Cl][Sn]([c]1ccccc1)([c]1ccccc1)[c]1ccccc1,AC50,[1],228 nM (active)
same,outcome,[2],inactive
same,AC50,[12],6.88 nM (active)
same,AC50,[3],1530 nM (active)
same,AC50,[13],216 nM (active)
same,AC50,[4],228 nM (active)
same,AC50,[5],1400 nM (active)
same,AC50,[6],232 nM (active)
same,AC50,[7],78.5 nM (active)
same,AC50,[8],250 nM (active)
same,AC50,[16],297 nM (active)
same,AC50,[17],141 nM (active)
same,AC50,[18],177 nM (active)
same,AC50,[19],98.5 nM (active)
same,AC50,[20],318 nM (active)
C[CH2][Hg][S]c1ccccc1C(=O)O,outcome,[1],inactive
same,outcome,[2],inactive
same,outcome,[12],inactive
same,AC50,[3],3890 nM (active)
same,outcome,[13],inactive
same,AC50,[4],1580 nM (active)
same,outcome,[5],inactive
same,outcome,[6],inactive
same,AC50,[8],2870 nM (active)
same,outcome,[9],inactive
same,outcome,[10],inactive
same,outcome,[11],inactive
same,outcome,[14],inactive
C=CCc1ccccc1O,outcome,[1],inactive
same,outcome,[2],inactive
same,outcome,[15],inactive
same,outcome,[3],inactive
same,outcome,[13],inactive
same,outcome,[4],inactive
same,outcome,[5],inactive
same,outcome,[7],inactive
same,outcome,[8],inactive
same,outcome,[9],inactive
same,outcome,[10],inactive
Cc1ccc(CCl)cc1,outcome,[1],inactive
same,outcome,[2],inactive
same,outcome,[15],inactive
same,outcome,[3],inactive
same,outcome,[13],inactive
same,outcome,[4],inactive
same,outcome,[5],inactive
same,outcome,[6],inactive
same,outcome,[8],inactive
same,outcome,[9],inactive
same,outcome,[10],inactive
BrCCCCBr,outcome,[1],inactive
same,outcome,[2],inactive
same,outcome,[15],inactive
same,outcome,[3],inactive
same,outcome,[4],inactive
same,outcome,[6],inactive
same,outcome,[8],inactive
same,outcome,[9],inactive
same,outcome,[10],inactive
O=C(NC(=O)c1c(F)cccc1F)Nc1cc(Cl)c(F)c(Cl)c1F,outcome,[1],inactive
same,outcome,[2],inactive
same,outcome,[15],inactive
same,outcome,[3],inactive
same,outcome,[13],inactive
same,outcome,[4],inactive
same,outcome,[5],inactive
same,outcome,[6],inactive
same,outcome,[8],inactive
